Assay [1] deals with Plasmodium falciparum Sir2 (PF13_0152, Sir2A). As to the kind of experiment: Plasmodium falciparum Sir2A binding compounds – biochemical, small-molecule microarray, 635 nm fluorescence, primary screen (AID 1098).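 Note: score merges spot fluorescence intensity with its signal-to-noise ratio.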 Conditions: fluorescence 635 nm, higher = more signal.
Assay [2] can be described thus: probe aDKK1 binding to arrayed compounds – biochemical, biotinylated probe, 635/667 nm fluorescence, primary screen (AID 1099).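 Note: score merges 667nm spot fluorescence with signal to noise across triplicate slides.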 The conditions noted are these: small-molecule microarray, higher = more signal.
Assay [3] in a line: probe aCHRDL2 binding to arrayed compounds – biochemical, biotinylated probe, 635/667 nm fluorescence, primary screen (AID 1100). Conditions: small-molecule microarray, higher = more signal.
The nature of assay [4]: change in splice reporter luminescence, either direction, cell-based, HEK293, spliceosome inhibition project, primary screen (AID 1101).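 Note: HEK293 cells carrying a splicing-competent luciferase reporter gene; test concentration not given here.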 The conditions noted are these: HEK293 splicing luciferase reporter, 24 h, higher = more signal, called active from +8 up or from −8 down. A general note: Reporter assays use an easily measured gene product as a stand-in for the process of interest.

Assay [5] addresses Fibroblast growth factor 10 (Homo sapiens) (UniProt O15520). As to the kind of experiment: compounds binding fibroblast growth factor 10 – biochemical, small-molecule microarray, 635 nm fluorescence, primary screen (AID 1102). The conditions noted are these: FGF10 binding, fluorescence 635 nm, higher = more signal.
Assay [6] deals with glycogen synthase kinase-3 (GSK3A per assay name; protocol says GSK3B). As to the kind of experiment: compounds binding glycogen synthase kinase-3 – biochemical, small-molecule microarray, 635 nm fluorescence, GSK3A, primary screen (AID 1103). Note: the record names both GSK3A and GSK3B. The conditions noted are these: fluorescence 635 nm, higher = more signal.
The target in assay [7] is Epidermal growth factor receptor (Homo sapiens) (UniProt P00533). As to the kind of experiment: compounds binding epidermal growth factor receptor – biochemical, small-molecule microarray, 635 nm fluorescence, primary screen (AID 1104).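 Note: score merges 667 nm emission intensity with spot signal to noise over triplicate slides.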 The conditions noted are these: EGFR binding, higher = more signal.
The target of assay [8] is Follistatin-related protein 3 (Homo sapiens) (UniProt O95633). As to the kind of experiment: compounds binding follistatin-related protein 3 – biochemical, small-molecule microarray, 635 nm fluorescence, primary screen (AID 1105).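 Note: score merges emission near 667 nm and signal to noise per printed spot across three slides.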 The conditions noted are these: FSTL3 binding, higher = more signal.
For assay [9], the target named is Dickkopf-related protein 1 (Homo sapiens) (UniProt O94907). As to the kind of experiment: small molecules binding DKK1 protein – biochemical, small-molecule microarray, 635 nm fluorescence scan, primary screen (AID 1106).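 Note: score merges emission near 667 nm with signal to noise over three replicate slides.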 The conditions noted are these: higher = more signal.
Assay [10] concerns Inhibin beta A chain (activin A). As to the kind of experiment: small molecules binding activin A – biochemical, small-molecule microarray, 635 nm fluorescence scan, primary screen (AID 1107).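 Note: mouse activin A protein probed at 4.33 µg/mL on printed slides; score merges bound-protein fluorescence near 667 nm with spot signal-to-noise.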 The conditions noted are these: INHBA, higher = more signal.
Assay [11] relates to Human papillomavirus type 1a protein E7 (residues 44-93). As to the kind of experiment: small molecules binding HPV E7 44-93 – biochemical, small-molecule microarray, residues 44-93, 635 nm fluorescence, primary screen (AID 1108).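 Note: E7 fragment applied at 1 µg/mL in TBST for 1 h at 4 C; score combines spot fluorescence with its signal to noise ratio.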 The conditions noted are these: fluorescence 635 nm, higher = more signal.
Assay [12] is described as follows: hepatitis C replication reporter changes, two-sided – Huh7 cells, luciferase reporter, HCV replication inhibitor project, primary screen (AID 1109).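 Note: huh7 hepatoma cells harbouring a luciferase neomycin HCV replicon reporter; luciferase luminescence as measure of HCV replicon replication; test concentration not given here.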 Conditions: Huh7 HCV replicon luciferase reporter, 48 h; higher = more signal.
Assay [13] concerns the target Left-right determination factor 2 (Homo sapiens) (UniProt O00292). As to the kind of experiment: small molecules binding LEFTY2 protein – biochemical, small-molecule microarray, 635 nm fluorescence scan, primary screen (AID 1110). Conditions: higher = more signal.
The target of assay [14] is Calmodulin-1 (Homo sapiens) (UniProt P0DP23). As to the kind of experiment: small molecules binding calmodulin-1 with EGTA – biochemical, small-molecule microarray, Cy5-labelled CALM1, profiling panel (AID 1111).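 Note: labelled calmodulin applied in Tris saline Tween buffer holding calcium plus EGTA and DTT.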 The conditions noted are these: Cy5-CALM1 binding fluorescence, higher = more signal.
Assay [15] shares this target. As to the kind of experiment: small molecules binding Ca-loaded calmodulin-1 – biochemical, small-molecule microarray, Cy5-labelled CALM1, plus calcium, artefact control for SMM control-protein annotation, profiling panel (AID 1112).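 Note: score merges spot fluorescence with signal to noise from triplicate slides.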 Conditions: Cy5-CALM1 binding fluorescence, higher = more signal.
Assay [16] in a line: probe aWnt5a binding to arrayed compounds – biochemical, biotinylated probe, 635/667 nm fluorescence, primary screen (AID 1113).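 Note: score merges 667 nm fluorescence intensity with signal-to-noise per printed feature.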 Conditions: small-molecule microarray, higher = more signal.
A short description of assay [17]: probe aShh binding to arrayed compounds – biochemical, biotinylated probe, 635/667 nm fluorescence, primary screen (AID 1114).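 Note: probe is biotin-labelled aShh protein from a stem cell growth factor screen; measures binding of labelled protein to compounds printed on the slide; score merges feature fluorescence at 667 nm with signal-to-noise.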 Conditions: small-molecule microarray, higher = more signal.
The nature of assay [18]: probe aNog binding to arrayed compounds – biochemical, biotinylated probe, 635/667 nm fluorescence, primary screen (AID 1115).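 Note: probe is biotinylated aNog protein used at 0.15 µg/mL for 1 h at 4 C; z-score combines 667 nm fluorescence of each spot with its signal to noise.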 Conditions: small-molecule microarray, higher = more signal.
The target in assay [19] is Torsin-1A-interacting protein 1 (Homo sapiens) (UniProt Q5JTV8). As to the kind of experiment: compound microarray binding of lysate hLAP1 – cell lysate, small-molecule microarray, COS7 lysate, 635/667 nm fluorescence, primary screen (AID 1116). Conditions: 635 nm fluorescence, higher = more signal.
Assay [20] addresses Alpha-bungarotoxin (Bungarus multicinctus) (UniProt P60615). As to the kind of experiment: compounds binding labelled alpha-BTX control protein – biochemical, small-molecule microarray, Alexa647 label, 635/667 nm fluorescence, artefact control for SMM control protein annotation, profiling panel (AID 1117). Conditions: alpha-BTX-A647 binding fluorescence, higher = more signal.

Calls of active or inactive are those of the source.

Alpha-bungarotoxin (Bungarus multicinctus), sequence (P60615 whole entry, looked up): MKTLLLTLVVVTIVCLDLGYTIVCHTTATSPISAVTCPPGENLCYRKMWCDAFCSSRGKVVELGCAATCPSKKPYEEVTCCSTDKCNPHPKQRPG
Dickkopf-related protein 1 (Homo sapiens), sequence (O94907 whole entry, looked up): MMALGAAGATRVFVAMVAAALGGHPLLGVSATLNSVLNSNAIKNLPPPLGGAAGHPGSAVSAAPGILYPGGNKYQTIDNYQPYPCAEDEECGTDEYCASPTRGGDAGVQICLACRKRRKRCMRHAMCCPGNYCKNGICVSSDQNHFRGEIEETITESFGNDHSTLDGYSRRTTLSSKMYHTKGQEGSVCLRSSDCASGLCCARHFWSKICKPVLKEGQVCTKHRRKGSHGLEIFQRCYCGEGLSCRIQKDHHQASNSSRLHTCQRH
Left-right determination factor 2 (Homo sapiens), sequence (O00292 whole entry, looked up): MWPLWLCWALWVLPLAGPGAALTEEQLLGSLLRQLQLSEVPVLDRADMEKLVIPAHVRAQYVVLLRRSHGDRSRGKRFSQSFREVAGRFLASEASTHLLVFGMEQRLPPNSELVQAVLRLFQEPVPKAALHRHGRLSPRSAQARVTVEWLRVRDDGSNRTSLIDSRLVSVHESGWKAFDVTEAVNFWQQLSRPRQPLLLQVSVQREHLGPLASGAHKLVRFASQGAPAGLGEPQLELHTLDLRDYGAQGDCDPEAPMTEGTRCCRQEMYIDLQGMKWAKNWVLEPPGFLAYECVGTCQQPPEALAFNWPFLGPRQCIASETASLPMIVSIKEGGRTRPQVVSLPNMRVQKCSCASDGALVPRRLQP
Torsin-1A-interacting protein 1 (Homo sapiens), sequence (Q5JTV8 whole entry, looked up): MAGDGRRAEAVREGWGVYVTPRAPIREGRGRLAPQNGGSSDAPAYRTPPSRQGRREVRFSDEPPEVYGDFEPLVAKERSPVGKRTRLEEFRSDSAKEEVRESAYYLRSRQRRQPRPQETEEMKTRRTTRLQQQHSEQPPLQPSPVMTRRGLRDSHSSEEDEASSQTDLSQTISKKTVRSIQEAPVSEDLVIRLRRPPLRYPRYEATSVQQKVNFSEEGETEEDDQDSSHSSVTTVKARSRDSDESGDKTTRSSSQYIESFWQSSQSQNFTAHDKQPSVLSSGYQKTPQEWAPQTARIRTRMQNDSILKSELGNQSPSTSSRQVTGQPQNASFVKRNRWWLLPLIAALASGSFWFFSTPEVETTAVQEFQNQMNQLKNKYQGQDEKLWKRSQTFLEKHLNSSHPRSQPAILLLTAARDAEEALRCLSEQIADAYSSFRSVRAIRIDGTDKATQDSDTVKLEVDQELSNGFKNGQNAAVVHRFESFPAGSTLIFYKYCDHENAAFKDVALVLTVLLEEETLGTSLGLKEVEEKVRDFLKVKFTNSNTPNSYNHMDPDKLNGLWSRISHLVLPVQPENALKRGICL
Epidermal growth factor receptor (Homo sapiens), sequence (P00533 whole entry, looked up): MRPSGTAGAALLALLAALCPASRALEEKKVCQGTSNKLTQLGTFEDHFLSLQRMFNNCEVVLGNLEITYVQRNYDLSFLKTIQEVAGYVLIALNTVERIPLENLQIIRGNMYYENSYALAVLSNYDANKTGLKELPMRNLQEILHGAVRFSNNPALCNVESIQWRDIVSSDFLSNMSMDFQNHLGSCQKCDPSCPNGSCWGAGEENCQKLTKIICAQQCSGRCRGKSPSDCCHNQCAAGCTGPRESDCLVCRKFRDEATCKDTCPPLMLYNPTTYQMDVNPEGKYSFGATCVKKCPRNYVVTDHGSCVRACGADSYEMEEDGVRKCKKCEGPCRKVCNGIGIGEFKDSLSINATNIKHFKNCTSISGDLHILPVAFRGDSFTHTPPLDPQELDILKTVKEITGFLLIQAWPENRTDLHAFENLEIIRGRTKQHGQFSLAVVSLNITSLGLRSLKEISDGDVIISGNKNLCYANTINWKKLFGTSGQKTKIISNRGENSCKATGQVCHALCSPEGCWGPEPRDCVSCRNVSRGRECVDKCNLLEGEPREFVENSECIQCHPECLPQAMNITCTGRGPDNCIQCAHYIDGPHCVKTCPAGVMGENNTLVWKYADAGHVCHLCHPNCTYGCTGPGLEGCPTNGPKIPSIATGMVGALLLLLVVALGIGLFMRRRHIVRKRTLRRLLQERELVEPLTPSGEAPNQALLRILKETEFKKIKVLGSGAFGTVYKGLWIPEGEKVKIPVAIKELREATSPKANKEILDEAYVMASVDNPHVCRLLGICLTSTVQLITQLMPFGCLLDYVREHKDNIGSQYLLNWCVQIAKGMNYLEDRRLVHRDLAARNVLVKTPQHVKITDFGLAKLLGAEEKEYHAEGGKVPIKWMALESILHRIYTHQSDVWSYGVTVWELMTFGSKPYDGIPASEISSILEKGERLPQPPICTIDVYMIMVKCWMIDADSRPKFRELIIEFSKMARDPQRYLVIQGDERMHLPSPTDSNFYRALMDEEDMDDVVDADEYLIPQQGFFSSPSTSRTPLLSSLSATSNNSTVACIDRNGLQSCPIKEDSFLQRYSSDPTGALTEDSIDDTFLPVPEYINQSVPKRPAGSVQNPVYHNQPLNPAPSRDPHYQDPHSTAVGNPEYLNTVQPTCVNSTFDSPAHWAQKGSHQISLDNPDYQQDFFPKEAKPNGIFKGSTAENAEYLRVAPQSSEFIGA
Follistatin-related protein 3 (Homo sapiens), sequence (O95633 whole entry, looked up): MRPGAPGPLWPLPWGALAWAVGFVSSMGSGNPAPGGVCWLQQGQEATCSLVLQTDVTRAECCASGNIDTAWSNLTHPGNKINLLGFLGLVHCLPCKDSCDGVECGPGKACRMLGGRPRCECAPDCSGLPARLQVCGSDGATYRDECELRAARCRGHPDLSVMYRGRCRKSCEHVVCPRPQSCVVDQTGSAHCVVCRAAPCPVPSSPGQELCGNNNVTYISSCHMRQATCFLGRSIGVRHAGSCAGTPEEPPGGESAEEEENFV
Fibroblast growth factor 10 (Homo sapiens), sequence (O15520 whole entry, looked up): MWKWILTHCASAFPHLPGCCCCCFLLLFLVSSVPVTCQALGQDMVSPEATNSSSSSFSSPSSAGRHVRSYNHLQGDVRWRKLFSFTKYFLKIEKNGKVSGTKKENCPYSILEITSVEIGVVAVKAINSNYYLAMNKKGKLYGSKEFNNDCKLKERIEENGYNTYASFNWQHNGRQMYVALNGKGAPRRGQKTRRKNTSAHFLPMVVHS

For `COc1ccc([Si](C)(C)[C@H]2[C@H](CC(=O)N(CCO)Cc3ccccc3)O[C@@]3(C(=O)N(Cc4cccc(N5C(=O)c6cccc7cccc5c67)c4)c4ccccc43)[C@@H]2C)cc1`, the composite z-score in assay [1] was 0.803; in assay [2], -0.534; in assay [3], 0.0901; in assay [5], 0.158; in [6], 0.0107; in assay [7], 0.148. For the same compound, the composite z-score is 0.303 in [8]; 0.491 in [9]; 0.9 in [10]; 0.9 in assay [11]; 0.45 in [13]; 0.847 in assay [14]. Besides, the composite z-score in [15] is -0.0174; in assay [16], -0.107; in assay [17], -0.165; in assay [18], 0.0857; in assay [19] it was 0.389; in [20], 0.942. Moreover, the z-score is -2.5 (inactive) in assay [4] and -4.25 in assay [12].
With `CCOC1=C2C(c3ccc(C)cc3)N(S(=O)(=O)c3ccc(C)cc3)CC2n2c(=O)n(-c3ccccc3)c(=O)n2C1` (stereo not given), the composite z-score stood at 0.818 in assay [1]; 0.579 in [2]; 0.5 in [3]; 1.04 in [5]; 1.29 in [6]; 0.559 in assay [7]. The composite z-score in [8] is 1.26; in [9] it was 0.424; in assay [10] it was 0.329; in assay [11], 1.32; in assay [13], 0.584; in assay [14], 0.683. In addition, the composite z-score in assay [15] is -0.332; in assay [16], 0.0244; in assay [17] it was -0.0866; in assay [18], 0.664; in assay [19] it was 0.582; in [20] it was 1.42. Besides, the values for the z-score in assay [4] and in [12] were -0.0374 (inactive) and -1.1, respectively.
For the compound `CCCNC(=O)[C@@]1(C)c2ccccc2C(=O)N(Cc2cc(F)cc(C(F)(F)F)c2)[C@H]1c1ccc(CO)cc1`, the composite z-score in assay [1] is 1.25; in [2] it was 0.0202; in assay [3] it was 0.995; in [5] it was -1.02; in [6] it was -0.552; in [7], -0.668. In addition, the composite z-score in assay [8] is -0.286; in [9] it was -1.44; in [10], -0.496; in assay [11], 0.843; in [13] it was -0.742; in assay [14], 0.685. For the same compound, the composite z-score in assay [15] is 0.499; in [16], -0.0405; in assay [17], 0.0469; in assay [18], 1.03; in [19], 0.296; in [20] it was -0.0457. Moreover, the z-score in assay [4] is -0.377 (inactive); in assay [12] it was -0.372.
As for `COCCOC(=O)N1C(=O)[C@@]2(c3cc(C#CCCO)ccc31)[C@H](C(=O)NC[C@H](O)c1ccccc1)[C@H]1C(=O)O[C@H](c3ccccc3)[C@H](c3ccccc3)N1[C@@H]2c1ccc(OCCO)cc1`, the composite z-score in assay [1] amounted to 1.24; in [2] it was 0.112; in [3], 0.169; in assay [5], 0.901; in assay [6], 1.3; in assay [7], 0.887. Further, the composite z-score turned out to be 1.26 in [8]; 0.512 in [9]; 0.585 in assay [10]; 1.08 in assay [11]; 0.532 in assay [13]; 1.09 in [14]. Moreover, the composite z-score in [15] was -0.191; in assay [16], -0.197; in assay [17], -0.23; in assay [18] it was -0.456; in assay [19], 0.274; in assay [20], 0.895. Moreover, the z-score in assay [4] was -1.33 (inactive); in assay [12] it was -0.646.
Consider `CC(C)OC(=O)C1=CCC(c2cccc(Cl)c2)O1` (stereo not given), for which the composite z-score in [1] is 1.58; in assay [2] it was -0.306; in assay [3], 0.461; in assay [5], -1.34; in assay [6], -0.33; in assay [7] it was -1.71. Also, the composite z-score in assay [8] was -0.715; in assay [9] it was -2.24; in assay [10], -1.41; in assay [11], 1.07; in assay [13], -1.44; in [14], 0.222. Further, the composite z-score was 0.45 in assay [15]; 0.0654 in assay [16]; 0.16 in assay [17]; -0.347 in assay [18]; 0.0025 in assay [19]; 0.274 in assay [20]. Moreover, the z-score in assay [4] was -2.49 (inactive); in assay [12], -2.34.
Take `COc1ccc([Si](C)(C)[C@@H]2[C@@H](CCO)O[C@]3(C(=O)N(Cc4cccc(N5CCCCC5=O)c4)c4ccccc43)[C@H]2C)cc1`: the composite z-score is 1.06 in assay [1]; -0.0212 in assay [2]; 0.113 in assay [3]; 1.04 in assay [5]; 0.971 in assay [6]; 0.319 in [7]. In addition, the composite z-score in assay [8] turned out to be 1; in [9], 0.404; in assay [10], 0.764; in assay [11], 1.34; in assay [13], 0.34; in [14], 1.08. Also, the composite z-score in [15] was 0.415; in [16] it was -0.0165; in assay [17], -0.0626; in [18] it was 0; in [19], 0.702; in assay [20], 0.836. In addition, the z-score in assay [4] was -2.96 (inactive); in assay [12], -5.14.
`COCCOC(=O)N1C(=O)[C@@]2(c3cc(C#CC4(O)CCCCCC4)ccc31)[C@H](c1ccc(O)cc1)N1[C@H](c3ccccc3)[C@H](c3ccccc3)OC(=O)[C@H]1[C@@H]2C(=O)N1CCc2cc(OC)c(OC)cc2C1`: the composite z-score is 1.23 in assay [1]; -0.226 in [2]; 0.687 in assay [3]; -0.681 in [5]; -0.32 in assay [6]; -0.705 in [7]. Besides, the composite z-score in assay [8] was -1.15; in [9], -0.591; in assay [10] it was 0.0107; in [11], -0.213; in assay [13], -1.24; in assay [14], -0.548. Also, the composite z-score is -0.179 in [15]; -0.145 in assay [16]; 0.0756 in [17]; -0.321 in assay [18]; 0.282 in assay [19]; -0.678 in assay [20]. For the same compound, the z-score in assay [4] is -0.597 (inactive); in assay [12] it was -0.302.
`CC(C)N1C(=O)c2ccccc2[C@](C)(C(=O)NC2CC2)[C@@H]1c1ccc(CO)cc1`: the composite z-score in assay [1] was 0.173; in assay [2] it was 0.0976; in assay [3], 0.151; in assay [5], 0.13; in [6], 0.821; in [7], -0.415. The composite z-score in assay [8] worked out at 0.507; in assay [9] it was 0.33; in [10], 0.926; in assay [11], 0.591; in assay [13], 0.0197; in assay [14], 0.391. The composite z-score was -0.34 in assay [15]; -0.096 in [16]; -0.138 in assay [17]; 0.214 in [18]; 0.507 in [19]; 0.931 in assay [20]. Besides, the z-score in assay [4] is -0.0713 (inactive); in assay [12] it was -0.479.
Take `COc1c(C)cc(-c2cc3c(c(-c4ccccc4)n2)[Si](C(C)C)(C(C)C)O[C@H]3c2ccccc2)cc1C`: the composite z-score was -0.14 in [1]; -0.16 in [2]; -0.327 in assay [3]; 0.397 in assay [5]; 0.02 in [6]; 0.0111 in [7]. For the same compound, the composite z-score was 0.168 in assay [8]; 0.211 in [9]; 0.0244 in assay [10]; -0.217 in assay [11]; -0.009 in assay [13]; -0.0867 in assay [14]. Besides, the composite z-score in assay [15] is -0.24; in [16] it was -0.006; in [17], -0.147; in assay [18], -0.482; in assay [19] it was 0.38; in assay [20] it was 0.614. For the same compound, the z-score in assay [4] is 0.139 (inactive); in assay [12] it was -0.526.

These data come from PubChem BioAssay.
